Measurements: publication PMC4336329 (PLoS ONE, 2015)
Among all 310,000 compounds or so, about 14,000 (4.5%) showed an effect of 50% or more. The effect is printed as a negative number. The sample holds strong results, similar compounds and a random draw of the others, so the mix is not that of the screen.

Each compound was assayed against human ether-à-go-go-related gene (hERG) potassium channel (human, UniProt Q12809) (assay: primary screen, population patch clamp on CHO cells stably expressing hERG; higher = less effect of the substance).
Chain of human ether-à-go-go-related gene (hERG) potassium channel (Q12809 whole entry, looked up): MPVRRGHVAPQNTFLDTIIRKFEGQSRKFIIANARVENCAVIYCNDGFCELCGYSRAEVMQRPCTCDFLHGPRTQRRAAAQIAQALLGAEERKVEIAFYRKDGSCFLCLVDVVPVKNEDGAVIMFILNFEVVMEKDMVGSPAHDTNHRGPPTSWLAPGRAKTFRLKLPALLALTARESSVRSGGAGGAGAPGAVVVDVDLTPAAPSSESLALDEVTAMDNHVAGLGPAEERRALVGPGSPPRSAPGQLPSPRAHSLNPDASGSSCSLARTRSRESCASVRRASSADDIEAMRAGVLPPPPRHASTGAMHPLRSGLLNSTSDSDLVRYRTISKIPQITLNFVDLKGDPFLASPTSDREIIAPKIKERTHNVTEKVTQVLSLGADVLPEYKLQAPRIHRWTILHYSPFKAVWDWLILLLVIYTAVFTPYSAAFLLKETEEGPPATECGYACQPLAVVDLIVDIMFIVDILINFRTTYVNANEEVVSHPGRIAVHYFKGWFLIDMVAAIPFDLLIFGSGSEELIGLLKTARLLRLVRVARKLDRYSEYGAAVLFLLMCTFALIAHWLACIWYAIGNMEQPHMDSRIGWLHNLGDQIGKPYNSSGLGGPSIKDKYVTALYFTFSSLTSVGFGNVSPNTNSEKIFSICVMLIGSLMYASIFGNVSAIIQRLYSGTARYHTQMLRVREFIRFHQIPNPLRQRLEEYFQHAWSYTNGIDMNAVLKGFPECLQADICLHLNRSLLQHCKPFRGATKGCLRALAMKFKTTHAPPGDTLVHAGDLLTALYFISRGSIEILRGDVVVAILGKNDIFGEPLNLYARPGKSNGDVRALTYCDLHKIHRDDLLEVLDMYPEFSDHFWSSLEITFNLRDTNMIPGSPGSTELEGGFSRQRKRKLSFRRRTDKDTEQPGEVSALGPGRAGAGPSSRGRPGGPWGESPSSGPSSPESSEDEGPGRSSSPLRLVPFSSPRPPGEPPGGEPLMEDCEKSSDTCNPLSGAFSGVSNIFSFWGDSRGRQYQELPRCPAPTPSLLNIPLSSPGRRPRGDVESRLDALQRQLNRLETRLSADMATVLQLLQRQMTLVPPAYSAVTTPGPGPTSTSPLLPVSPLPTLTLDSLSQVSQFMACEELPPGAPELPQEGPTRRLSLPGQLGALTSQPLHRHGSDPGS
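Further: peak tail current of the secondary pulse compared with the same well before compound.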

SMILES | hERG current change (%, negative = inhibition) at 10uM
CC(C)(C)c1ccccc1OCC(O)CN1CCN(c2ccccn2)CC1.Cl (stereo not shown) | -48.8%
CCN1C(=O)[C@@H]2[C@@H](c3ccc(-c4ccc5c(c4)OCO5)cc3)N3CCCC[C@@]3(C(=O)OC)[C@@H]2C1=O.O=C(O)C(F)(F)F | 21%
Cc1nonc1OCCNCCNc1ccc([N+](=O)[O-])cc1Cl | -49.7%
CCCCCC(=O)NC(=S)Nc1ccc(NC(=O)c2ccco2)cc1 | 2.58%
CN(C)CCCN(C(=O)c1cccs1)c1nc2cc3c(cc2s1)OCO3.Cl | -56.8%
Cc1ccccc1OCC(=O)Nc1ccc(N2CCN(C(=O)C(C)C)CC2)c(Cl)c1 | -31.2%
COc1cc(C(=O)O)cc(Br)c1OC1CCCC1 | 20.6%
CCCn1c(N2CCN(C(=O)Nc3ccccc3)CC2)nc2ccccc21 | -35.9%
CCCN1C2CCCC1CC(NC(=O)c1ccc(F)cc1)C2 (stereo not shown) | -55.3%
Cc1ccc(CS(=O)Cc2ccc(C(=O)NCc3ccccc3)o2)cc1 (stereo not shown) | 11%
O=C(c1ccc2oc(CCc3ccccc3)nc2c1)N1CCC(O)CC1 | 14.9%
O=C(CSc1nnc2ccc(-c3ccccn3)nn12)Nc1ccc(F)cc1F | -18%
COc1ccc(-n2nc(C(=O)NCC(=O)NCCCN3CC(C)CC(C)C3)c3ccccc3c2=O)cc1Cl (stereo not shown) | -62.3%
O=C1NC2=C(CCc3ccccc32)C(c2ccc(Br)cc2)N1 (stereo not shown) | -56.3%
CCN1CCN(C(c2cccs2)C(C)NC(=O)Oc2ccccc2)CC1 (stereo not shown) | -38.5%
Cc1ccc2[nH]c(=O)c(CN(CCO)C(=O)NCc3ccccc3)cc2c1 | 7.55%
COc1ccccc1NC(=O)Nc1ncccc1C | -1.09%
COc1ccc(C(=O)NCCNc2nc3ccc(C)cc3cc2C#N)cc1 | 4.99%
Cc1ccnc(NS(=O)(=O)c2cccc([N+](=O)[O-])c2)c1 | 0.0315%
COc1ccc2c(c1)[nH]c1c(=O)n(CC3CCCO3)cnc12 (stereo not shown) | 11.1%
O=C(CN1C(=O)S/C(=C\c2ccccc2)C1=O)Nc1cc([N+](=O)[O-])ccc1O | 6.11%
CCn1c(SCC(=O)Nc2ccc(F)cc2)nnc1C1CC1 | -0.652%

SMILES | hERG current change (%, negative = inhibition) at 10uM
O=C(OCC1OC(n2ccc(=O)[nH]c2=O)C(O)C1OC(=O)c1ccccc1)c1ccccc1 (stereo not shown) | -67.9%
COc1ccc(NC(=O)CN2CCN(S(=O)(=O)c3ccc(Cl)cc3)CC2)cc1Cl | -0.308%
CCNc1nc(N2CCOCC2)nc(N(c2ccccc2)c2ccccc2)n1 | -12.9%
Cn1nnc2cc(C(=O)N3CCN(c4ccccc4)CC3)ccc21 | -3.95%
COc1ccc(NC(=O)NCCN2CCc3ccccc3C2)cc1 | -34.6%
CCc1ccc2oc(C(=O)N3CCN(C)CC3)cc(=O)c2c1 | -32.4%
Cc1cccc2sc(N(CCCN(C)C)C(=O)CCc3ccccc3)nc12.Cl | -54.1%
c1ccc(N2CCN(c3nc(-c4cccs4)nc4ccccc34)CC2)cc1 | -8.84%
O=C(Nc1nccs1)c1cccc(S(=O)(=O)N2CCCC2)c1 | -6.01%
Cc1nn(C)c(C)c1S(=O)(=O)N(CC(=O)NCCCN1CCC(C)CC1)c1ccc(C(C)C)cc1 | -64.7%
Cc1cc(C(=O)OCC(=O)N2CCN(C(=O)c3ccco3)CC2)c(C)n1-c1ccc(F)cc1 | -66.4%
Cc1c(NC(=O)COc2ccccc2Cl)c(=O)n(-c2ccccc2)n1C | -4.59%
Nc1ncc([N+](=O)[O-])c(Oc2ccccc2F)n1 | 24.7%
COc1cc(OC)cc(OC(=O)C2CCN(C(=O)c3ccc(Cl)cc3)CC2)c1 | -33.9%
CN(CCOc1ccc(Cl)cc1)Cc1cccc(S(=O)(=O)N(C)C)c1 | -56.5%
Cc1cccc(S(=O)(=O)N2CCC(CO)(Cc3ccccc3)CC2)c1 | -2.74%
Cc1ccc(S(=O)(=O)N2CCN(Cc3ccco3)CC2)c(C)c1 | -35.6%
N#Cc1nc(COc2ccccc2)oc1NCCN1CCOCC1 | -11.3%
CCN(CC)S(=O)(=O)c1ccc2c(c1)nc(SCC(=O)N1CCCCCC1)n2-c1ccc(OC)cc1 | -21%
COC(=O)Nc1nc(-c2ccc(F)cc2)c(C)s1 | 14.5%
COc1cccc(C(=O)Nc2ccc3nc4n(c(=O)c3c2)CCCC4)c1 | -62.9%
O=[N+]([O-])c1ccc(C[n+]2cc(-c3ccccc3)n3c2CCCCC3)cc1.[Br-] | -35.3%

SMILES | hERG current change (%, negative = inhibition) at 10uM
COCCCNCCCOc1ccc(Cl)cc1Br | -39.2%
CCC(Sc1nc(C)cc(=O)[nH]1)C(=O)Nc1sc2c(c1C#N)CCCC2 (stereo not shown) | -19.1%
Cc1cc(N2CCN(C(=O)c3ccco3)CC2)n2ncc(-c3ccccc3)c2n1 | -50.5%
CC(CN1CCOCC1)C(=O)c1ccccc1.Cl (stereo not shown) | 8.47%
CCC(=O)Nc1cccc(NC(=O)CSc2nc3c(c(=O)n(C)c(=O)n3C)n2C)c1 | 18%
CC(=O)Nc1ccc(S(=O)(=O)Nc2nc(CN3CCOCC3)nc3sc4c(c23)CCCC4)cc1 | -4%
O=C(NCCC1=CCCCC1)C1CCC(=O)N(Cc2ccc(Cl)cc2)C1 (stereo not shown) | -2.34%
COCOc1ccc(-c2oc3c(C/C=C(\C)CCC=C(C)C)ccc(O)c3c(=O)c2OCOC)c(OCOC)c1 | -9.2%
CC(=O)OC[C@H]1O[C@@H](Sc2cccc3cccnc23)[C@H](OC(C)=O)[C@@H](OC(C)=O)[C@@H]1OC(C)=O | -11.4%
CCN(CC)CCCN(C(=O)c1ccc(F)cc1)c1nc(-c2ccc(OC)cc2)cs1 | -75.1%
O=c1oc(-c2ccc(Br)cc2)nc2ccccc12 | 17.8%
Cc1ccc(C(O)(COC(=O)C(C)C)COC(=O)C(C)C)c(O)c1 | 3.76%
CCOc1ccccc1NC(=O)CSc1ccc2nnc(-c3cccnc3)n2n1 | -61.9%
CN(Cc1ccccc1)C(=O)c1c[nH]c2ccc(S(=O)(=O)N3CCOCC3)cc2c1=O | 3.03%
COc1ccccc1C(=O)Nc1ccnn1C1CCN(CC2CC=CCC2)CC1 (stereo not shown) | -82.3%
O=C(NCC1CCCO1)c1cc(S(=O)(=O)N2CCOCC2)ccc1Cl (stereo not shown) | 16.5%
CSc1nc2ccc(NS(=O)(=O)c3ccc(CNC(C)=O)cc3)cc2s1 | -0.24%
COc1ccccc1-n1cc2ccc([N+](=O)[O-])cc2n1 | 8.8%
Cc1ccc(Nc2nc(N)nc(CN3CCN(Cc4ccc5c(c4)OCO5)CC3)n2)c(C)c1 | -76.9%
C=C1CCN(c2ccc(C(=O)NCCC)cc2[N+](=O)[O-])CC1 | -48.3%
CCOC(=O)N1CCN(c2c(NCc3ccccc3OC)c(=O)c2=O)CC1 | 0.238%
c1ccc(-c2nc3ccccc3nc2N2CCOCC2)cc1 | -54.7%

SMILES | hERG current change (%, negative = inhibition) at 10uM
COc1ccc2[nH]c(CN3CCN(CC=C(C)C)C(CCO)C3)c(C)c2c1 (stereo not shown) | -17.1%
CCO[C@H]1c2c(ccc3ccc(=O)oc23)OC(C)(C)[C@@H]1O | 20.9%
O=C(O)CSc1cc(C(=O)c2ccccc2O)cn2c(=O)c3c(-c4ccccc4)csc3nc12 | -1.71%
COc1cc(OC)c(C2=NOC(C(=O)O)C2)cc1Cl (stereo not shown) | 5.14%
Cc1nnc(SCC(=O)NCC2CCCO2)n1-c1ccccc1 (stereo not shown) | -4.28%
O=Cc1cn(Cc2ccc(Br)cc2)c2ccccc12 | 15%
C=CCC(CC=C)(C(=O)O)c1ccccc1 | -8.46%
Cc1ccc(Cn2ccc(NC(=O)c3cc(-c4ccc(Br)cc4)on3)n2)cc1 | 22.6%
O=C(Nc1ccccc1)c1cc(-n2cnnc2)ccc1Cl | 9.46%
O=C(CN1CCN(c2ccccn2)CC1)NCc1cccs1 | -26.2%
C[C@H]1COc2c(N3CCN(C)CC3)c(F)cc3c(=O)c(C(=O)O)cn1c23 | 11.2%
CC1(C(=O)NCCCNc2ncc(C(F)(F)F)cc2Cl)C=CCN1C(=O)c1ccccc1 (stereo not shown) | -56.4%
CCOc1cc(/C=N/NC(=O)c2ccc(N(C)S(=O)(=O)c3ccccc3)cc2)ccc1OC | -33%
N#C/C(=C(/O)c1ccc(Cl)cc1)c1nc2ccccc2[nH]1 | 7.3%
Cc1ccc(NC(=O)COC(=O)CCc2c[nH]c3ccccc23)cc1[N+](=O)[O-] | 10.4%
COc1ccccc1CC(=O)Nc1c[nH]c(=O)[nH]c1=O | 38.8%
Cc1cc(-c2ccc(C)c(S(=O)(=O)N3CCN(c4ccc(F)cc4)CC3)c2)on1 | -8.14%
CCOC(=O)c1cc2c(=O)n3ccccc3nc2n(CCCOC)c1=NC(=O)c1ccncc1 | -87.3%
COc1ccc(NC(=O)CN2CCN(S(=O)(=O)c3ccc(C(C)C)cc3)CC2)cc1OC | -66.5%
